Screening data (PubChem)
Most compounds without a hit are left out; they make up all but 8.7% or so of the library.
BAZ2B block – blocks human BAZ2B. Q9UIF8. 360,000 compounds, 4.4% hits. AlphaScreen BAZ2B-H3K14Ac peptide displacement. Potency, µM (doses to about 114 µM), inactives show at the highest dose activity change, negative = inhibition, actives largely listed as inhibitors; note: % is set by controls: 0 for no effect and ±100 for the full control effect; nearly all actives have a fitted effect of over 60% in size
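Protein-peptide AlphaScreen: BAZ2B 50 nM, b-H3K14Ac 50 nM, 1x PBS pH 7.4 + 0.01% Tween-20. Preincubation 30 min RT; cpd 30 min RT (top 110 uM); beads 20 min RT, light-protected.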
G9a block – blocks human histone lysine methyltransferase G9a. 350,000 compounds, 8.8% hits. G9a H3K9 monomethylation, AlphaScreen, 2 h. Potency, µM (top dose mostly 102 µM), without a hit: at the top dose activity, negative = inhibition, hits mostly inhibitors. Q96KQ7; note: % is set by controls: 0 for no effect and ±100 for the full control effect; nearly all actives have a fitted effect of over 75% in size
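Enzyme 20 nM + cpd, 15 min RT; add b-H3K9 pep 500 nM / SAM 20 uM; 2 h RT; anti-H3K9me1 Ab 0.5 ug/mL + SA donor / anti-rabbit acceptor beads 20 ug/mL each, 10 min; AlphaScreen read.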
JMJD2A Tudor inh – blocks the human JMJD2A Tudor domain. O75164. AlphaScreen JMJD2A-Tudor / H3K4me3 peptide binding. Potency, µM (series often up to 114 µM), without a hit: at the top dose activity change, negative = inhibition, usual class: inhibitors. 390,000 compounds, 4.4% hits; note: % is set by controls: 0 for no effect and ±100 for the full control effect; nearly all actives have a fitted effect of over 50% in size
12-LOX inh – blocks human arachidonate 12S-lipoxygenase | P18054 | purified 12hLO, xylenol orange hydroperoxide absorbance | Potency, µM (series often up to 108 µM), for the others: at the highest dose activity change, negative = inhibition, usual class: inhibitors | 580,000 compounds, 1.1% hits | AID 1671190; note: % is set by controls: 0 for no effect and ±100 for the full control effect
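Hydroperoxide product was detected by ferrous iron/xylenol orange as the 573 to 405 nm absorbance ratio. Arachidonic acid at 40 uM (final) was turned over for 30 min at room temperature by 150 nM human 12hLO, pH 7.0 Hepes buffer, after 15 min compound preincubation.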
HP1b binding inh – blocks HP1-beta chromodomain binding to methylated histone tails; P83916; AlphaScreen HP1-beta / biotin-H3K9me3 peptide binding; Potency, µM (top dose mostly 114 µM), for inactives: top-dose activity change, negative = inhibition, most hits filed as inhibitors; 390,000 compounds, 0.56% hits; AID 540317; note: nearly all actives have a fitted effect of over 70% in size
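HP1-beta protein (50 nM final) preincubated 30 min at room temperature with biotinylated H3(1-18)K9me3 peptide (50 nM) in PBS pH 7.4, 0.01% Tween-20, then compound added for 30 min. AlphaScreen streptavidin donor/nickel chelate acceptor beads (10 ug/mL final), 30 min dark, luminescence read.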
Sfp PPTase inh – Sfp phosphopantetheinyl transferase inhibition; Q9F4F7; Biochemical Sfp PPTase activity, qHTS; Potency, µM, without a hit: largest response in the series, negative = inhibition, actives largely listed as inhibitors; 310,000 compounds, 3.5% hits;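 note: the enzyme is Sfp with the accession as filed and its product quenches rhodamine fluorescence; 0% = enzyme reaction without inhibitor and -100% = no enzyme wells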
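Fluorescence-quenching assay with 15 nM Sfp, 5 uM rhodamine-CoA and 12.5 uM BHQ-2-labelled ybbR peptide in pH 7.6 Hepes/MgCl2 buffer. Enzyme was pre-incubated with compound for 15 min at room temperature. Rate was taken from the 30-min fluorescence change (525/598 nm).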
* = called active by the depositor; ? = inconclusive; . = no result shown; [ ] = dose if it differs, or a comment. Calls come from the whole dose curve; as a rule, active = well fitted curve in the direction sought with a large enough effect; inconclusive = small, poorly fitted or top-dose-only effect, or another doubt; inactive = no such curve, though single readings can be large; an effect the other way counts as inactive or inconclusive. Potency is the fitted concentration of half-maximal effect.

SMILES | BAZ2B block | G9a block | JMJD2A Tudor inh | 12-LOX inh | HP1b binding inh | Sfp PPTase inh
C=CCn1c(/N=C/c2ccc(OC)cc2)nc2ccccc21 | -24.1% | -49.4% | -11.2% | . | 19.9% | 6.2%
Cc1ccc(N2C(=O)C3C(c4ccccc4)N4CCCN4C3(C)C2=O)cc1 (stereo not drawn) | -8.1% | 7.94µM* | -5.2% | -19.5% | 43.4% | -4.0%
Cc1ccc(SCC(=O)Nc2ccc(S(=O)(=O)Nc3ncccn3)cc2)cc1 | -16.6% | 44.7µM* | -21.7% | -27.8% | 19.3% | -14.7%
CCOC(=O)c1cc(S(=O)(=O)N2CCN(c3ccccc3OC)CC2)[nH]n1 | -9.6% | 28.2µM* | -22.7% | -23.6% | 11.2%[57 µM] | .
COc1cc(/C=C/c2ccc3cccc([N+](=O)[O-])c3n2)ccc1OCC(=O)O | 56.2µM* | 39.8µM* | -18.9% | -26.5% | 5.2% | 1.8%
COc1ccc(N2Cc3ccccc3C2=O)cc1 | -36.5% | -1.5% | -4.8% | 0.5% | 50.1% | 11.9%
O=C1OCCN1S(=O)(=O)Nc1ccccc1 | -36.3% | 44.7µM* | 79.4µM* | ? | 23.7% | 12.8%
CCc1noc(-c2ccn3c(CNC(=O)Cc4ccc(F)cc4)nnc3c2)n1 | . | . | . | 19.9% | . | .
Cc1nnc(SCC2=C(C(=O)O)N3C(=O)C(NC(=O)Cn4ncc(Cl)c4C)C3SC2)s1 (stereo not drawn) | ? | 28.2µM* | ? | -1.2% | 13.7% | 28.2µM*
COc1ccc(C(=O)N2CCCC3(CNc4ccccc4[S+](=O)([O-])N3)C2)cc1 (stereo not drawn) | . | . | . | -9.9% | . | .
C=CCOc1ccc(/C=C2\C(=N)N3N=C(S(=O)(=O)CC)SC3=NC2=O)cc1OC | ? | 2.4%[59 µM] | -12.1% | -12.3% | 10.6% | 19.4%
Cc1cccc(OCCC(=O)OCC(=O)c2cc3ccccc3o2)c1 | . | . | . | 50.1µM* | . | .
N#Cc1ccc(CSc2ccccc2C(=O)Nc2ccc3c(c2)OCO3)cc1 | . | . | . | 28.2µM* | . | .
Cc1ccc(NC(C)c2cc(Cl)ccc2O)cc1 (stereo not drawn) | 50.1µM* | -38.0%[59 µM] | ? | -0.4% | -29.0% | -3.0%
Cc1cc(Br)ccc1NC(=O)CN(C)C(=O)Cn1c(=O)cnc2ccccc21 | 79.4µM* | . | 17.8µM* | ? | ? | -7.2%
CC(C)(C)NC(=O)CN(Cc1ccc2c(c1)OCO2)C(=O)CCC(=O)Nc1nccs1 | -21.3% | 39.8µM* | -2.0% | -0.6% | 39.2% | -1.5%
C=CCN(C)C(=O)C[C@@H]1c2nc(NC(=O)Cc3ccc(OC)cc3)sc2C[C@@H]2[C@](C)(CO)[C@H](O)CC[C@]21C | . | . | . | -7.8% | . | .
O=C(c1c(F)cccc1F)N1CCC(CN2CCOCC2)CC1 | . | . | . | -16.6% | . | .
COc1cc(NC(=O)COC(=O)C2CC(O)CN2S(=O)(=O)c2ccc(Cl)cc2)c(C)cc1[N+](=O)[O-] (stereo not drawn) | . | . | -25.7% | 4.1% | 21.4% | .
CCOCC(=O)Nc1nnc(C)s1 | 10.8% | 44.7µM* | -2.3% | ? | 18.3% | -0.5%
CN1/C(=C\C=C(C#N)C#N)C(C)(C)c2ccccc21 | -6.9% | 13.3% | -17.3% | -4.8% | 15.7% | 3.9%
CC(C)NC(=O)NC[C@H]1O[C@@H]2C[C@@H](CC(=O)NCc3cnn(C)c3)O[C@@H]2[C@@H]1O | . | . | . | 7.5%[176 µM] | . | .
CCCCCCCCCCCCS(=O)CCCC (stereo not drawn) | . | . | . | -9.0% | . | .
Cc1cccnc1NC(=O)Nc1cccs1 | 5.9% | -7.5% | -15.3% | 0.0% | 25.2% | -14.2%
CSc1nc(N(C)CCO)c2sc3nc(-c4ccco4)c4c(c3c2n1)CCC4 | 50.1µM* | 15.4%[0.0925 µM] | 25.1µM* | . | -60.0% | 79.4µM*
Cc1ccc2nc(C)c(C(=O)N3CCCC3C3CCCC3)cc2c1 (stereo not drawn) | . | . | . | -25.7% | . | .
NC(=O)NC(=O)COC(=O)c1cc(Cl)cc(Cl)c1 | . | . | . | 7.4% | . | .
